Inconclusive results are not listed. Activity calls are given as the source filed them. Calls follow the shape of the dose curve; as a rule, active = well fitted inhibition curve with a large enough effect; inconclusive = small, poorly fitted or top-dose-only effect; inactive = flat fitted curve, though single readings scatter.
test system: ECU; test: qHTS profiling for inhibitors of Plasmodium falciparum proliferation (AID 504749);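 also: 0% = DMSO vehicle and full inhibition = artemisinin control; nearly all actives have a fitted effect of over 60% in size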; settings: P. falciparum in erythrocytes, SYBR Green DNA, 72 h; series mostly up to 28.7 µM; activity, negative = inhibition: at the top concentration
Method in brief: (§1)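 Fluorescence of SYBR Green-bound parasite DNA, read at 485/535 nm, served as the growth measure. Infected erythrocytes were cultured with compound 72 h; artemisinin (0.29 uM) and DMSO wells defined the normalization range.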

| SMILES | activity, negative = inhibition |
| --- | --- |
| CN=C(N)NCCCC(N)C(=O)O (stereo not given) | 6.23% (inactive) |
| N[C@H](Cc1ccc(O)c(O)c1)C(=O)O | -0.298% (inactive) |
| CN1C(=O)CCC1c1cccnc1 (stereo not given) | 15.2% (inactive) |

test system: FAB9; test: as above; settings: P. falciparum in erythrocytes, SYBR Green DNA, 72 h; series mostly up to 28.7 µM; activity, negative = inhibition: at the top concentration
Method in brief: as §1

| SMILES | activity, negative = inhibition |
| --- | --- |
| CN=C(N)NCCCC(N)C(=O)O (stereo not given) | 8.29% (inactive) |
| N[C@H](Cc1ccc(O)c(O)c1)C(=O)O | -13.7% (inactive) |
| CN1C(=O)CCC1c1cccnc1 (stereo not given) | -4.3% (inactive) |

test system: HB3; test: as above; settings: P. falciparum in erythrocytes, SYBR Green DNA, 72 h; series mostly up to 28.7 µM; activity, negative = inhibition: at the top concentration
Method in brief: as §1

| SMILES | activity, negative = inhibition |
| --- | --- |
| CN=C(N)NCCCC(N)C(=O)O (stereo not given) | 6.31% (inactive) |
| N[C@H](Cc1ccc(O)c(O)c1)C(=O)O | 16.3% (inactive) |
| CN1C(=O)CCC1c1cccnc1 (stereo not given) | -0.857% (inactive) |

test system: ICS; test: as above; settings: P. falciparum in erythrocytes, SYBR Green DNA, 72 h; series mostly up to 28.7 µM; activity, negative = inhibition: at the top concentration
Method in brief: as §1

| SMILES | activity, negative = inhibition |
| --- | --- |
| CN=C(N)NCCCC(N)C(=O)O (stereo not given) | -0.132% (inactive) |
| N[C@H](Cc1ccc(O)c(O)c1)C(=O)O | 10% (inactive) |
| CN1C(=O)CCC1c1cccnc1 (stereo not given) | -0.0487% (inactive) |

test system: N140; test: as above; settings: P. falciparum in erythrocytes, SYBR Green DNA, 72 h; series mostly up to 28.7 µM; activity, negative = inhibition: at the top concentration
Method in brief: as §1

| SMILES | activity, negative = inhibition |
| --- | --- |
| CN=C(N)NCCCC(N)C(=O)O (stereo not given) | 22% (inactive) |
| N[C@H](Cc1ccc(O)c(O)c1)C(=O)O | 16.5% (inactive) |
| CN1C(=O)CCC1c1cccnc1 (stereo not given) | 11.9% (inactive) |

Reference: PubChem BioAssay (NCATS)
